From PubChem BioAssay (NCI)
This is part of a sample that, as a whole, favours compounds with a hit. Of some 79,000 tested, about 15% had one in any assay. A number with no mark means an inactive call. Calls of active or inactive are those of the source. No stated cut-off is given here; in the data, active means growth inhibition above about 70%; inactive means the rest.

Assays:
[1] = NCI Yeast Anticancer Drug Screen. Data for the rad50 strain (AID 155);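 further: 0% = growth of vehicle-only cultures of the same strain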; details: S. cerevisiae rad50 strain growth inhibition; at 50.0 µM; hits give high values
Summary of the method: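 Relative growth inhibition (compound vs vehicle) was measured in yeast with a defined repair-gene alteration.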

[2] = NCI Yeast Anticancer Drug Screen. Data for the mec2-1 strain (AID 157); details: S. cerevisiae mec2-1 strain, at 50.0 µM, hits give high values
Summary of the method: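 Using mec2-1 yeast: add compound, measure growth, express inhibition versus vehicle-treated cultures.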

[3] = NCI Yeast Anticancer Drug Screen. Data for the sgs1 mgt1 strain (AID 161);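 further: 0% = growth of cultures given vehicle only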; details: S. cerevisiae sgs1 mgt1 strain, at 50.0 µM, hits give high values
Summary of the method: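 Compounds are added to genetically altered yeast, and growth is compared with cultures given vehicle alone to give percent inhibition.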

[4] = NCI Yeast Anticancer Drug Screen. Data for the cln2 rad14 strain (AID 165);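 further: 0% = growth equal to vehicle treated cultures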; details: S. cerevisiae cln2 rad14 strain, at 50.0 µM, hits give high values
Summary of the method: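 Yeast strain cln2 rad14, bearing defects in cell cycle control and DNA repair, serves as the test system; values reflect growth inhibition compared with vehicle.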

[5] = NCI Yeast Anticancer Drug Screen. Data for the bub3 strain (AID 167); details: S. cerevisiae bub3 mutant strain, at 50.0 µM, hits give high values
Summary of the method: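 Screening used yeast with an engineered genetic alteration affecting cell cycle control. Compound-exposed cultures were compared with vehicle cultures, and reduced growth was taken as inhibition.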

[6] = NCI Yeast Anticancer Drug Screen. Data for the mlh1 rad18 strain (AID 175); details: S. cerevisiae mlh1 rad18 strain growth inhibition; at 50.0 µM; hits give high values
Summary of the method: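 Steps: expose repair-defective yeast to compound; measure growth; express inhibition against vehicle-treated controls.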

SMILES	growth inhibition [1]	growth inhibition [2]	growth inhibition [3]	growth inhibition [4]	growth inhibition [5]	growth inhibition [6]
Nc1ccc(C(=O)Nc2ccc3c(O)cc(S(=O)(=O)O)cc3c2)cc1	23.2%	5.55%	2.65%	-6.5%	-10.5%	8.6%
C(=C1\CCC/C(=C/c2ccccc2)C1=NNc1ccccc1)/c1ccccc1	19.7%	2.35%	6.45%	18.1%	11%	24.1%
O=C(O)c1ccc(CS(=O)c2ccccc2)c([N+](=O)[O-])c1 (configuration not stated)	8.2%	-0.7%	-1.45%	14.4%	-4.9%	24.7%
O=C(Nc1ccccc1F)OCCCl	11.8%	-23.6%	6.55%	1.45%	3.55%	4.4%
CCCC1(c2ccccc2)CNC(=O)NC1	-3.8%	19.5%	1.8%	-9%	3.25%	-2.95%
CCCC[N+](C)(CCCC)CCCC	9.15%	9.65%	7.8%	-1.15%	14.2%	3.3%
O=C(O)C1CCOCC1	9.9%	0.7%	2.35%	4%	15.2%	-0.4%
CC(C)C(O)(c1ccccc1)C(O)(c1ccccc1)C(C)C (configuration not stated)	99.5% (active)	99.6% (active)	99.5% (active)	99% (active)	99.5% (active)	99.5% (active)
O=C1CSc2ccnc(=O)n21	-0.1%	-10%	16.7%	11.1%	-9.8%	-8.1%
Nc1nnc(-c2ccc(Nc3nc4ccccc4[nH]3)c([N+](=O)[O-])c2)s1	7%	1.4%	27.7%	15.3%	3.15%	14.1%
CCCNC(=O)/C=C\S(=O)CCC (configuration not stated)	-1.15%	2.9%	1.15%	-16.5%	16.9%	-2.6%
CCc1ccccc1NC(=O)C(=O)C1C(=O)N(c2ccccc2)N=C1N (configuration not stated)	-10.2%	-31.4%	-3%	21.4%	-34.5%	-22%
CCOCC/C(C(=O)O)=C(\CC)C(=O)O	9.15%	2.55%	0%	8.7%	-22.8%	9.05%
CCC(C(=O)O)c1ccc(OCc2ccccc2)cc1 (configuration not stated)	15.7%	2%	-10.2%	18.7%	8.05%	-2.95%
FC1(F)ON2CCc3ccccc3C2[C@H]1c1ccccc1 (some centres not stated)	13.3%	14.7%	10.2%	10%	22.4%	-50%
CC1C[C@]2(C)C(=NCCN)Nc3ccccc3[C@@H]2N(C)c2ccccc21 (some centres not stated)	-14.4%	-25.6%	-10.8%	-28.6%	-13.2%	13.3%
O=C1CCCNc2c(Br)cc(Br)cc21	49.2%	24.7%	14.2%	8.6%	46.5%	14.8%
C=C1C(=O)OC2/C=C(\C)CC/C=C(/C=O)C(OC(=O)C(C)C)C(O)C12 (configuration not stated)	-12.2%	-55.4%	17.6%	-7.25%	-42.1%	-31.6%
O=C1CSC(=S)N1N1C(=O)CSC1=S	-24.8%	-7.8%	-21.5%	-12.3%	5.55%	-12.4%
CC(=O)/C=c1\[nH]/c(=C\C=C\c2ccccc2)c(=O)n1/C=C1\C(=O)Oc2ccccc2C1=O	-39.4%	7.1%	4.6%	24.6%	-18.1%	-46%
COc1ccc2c(c1)C(=O)C(CO)C(C(=O)O)C2 (configuration not stated)	-13.1%	-17.1%	-1.15%	-24.6%	-3.5%	-24.8%

SMILES	growth inhibition [1]	growth inhibition [2]	growth inhibition [3]	growth inhibition [4]	growth inhibition [5]	growth inhibition [6]
NCCN1CCOCC1	7.95%	-3%	-11.9%	3.45%	-5.25%	7.8%
CN1C(=O)C(O)(c2c3c(c(C4(O)C(=O)N(C)c5ccccc54)c4c2OCO4)OCO3)c2ccccc21 (configuration not stated)	0.45%	-0.6%	-28.2%	-7.35%	-5.2%	8.95%
CNCC(OC)OC	5.3%	-29.8%	4.85%	16.1%	0%	11.2%
CCCC(=O)OCC(COC(=O)CCC)OC(=O)CCC	-26.8%	-8.35%	-17.4%	24.6%	4.9%	7.1%
CCN(CC)CCOC(=O)c1ccc(N=C/C=C/C(C#N)=C/NOC)cc1	0.3%	27.4%	9.85%	21.4%	9.9%	30.9%
CCOC(=O)c1n[nH]c(=S)[nH]c1=O	-7.95%	-1.8%	-3.05%	-16.9%	11.7%	-14.9%
COC(=O)C(CCCCNC(=O)OCc1ccccc1)NC(=O)c1ccc(N(C)C=O)cc1 (configuration not stated)	14.6%	19.7%	-1.7%	26.6%	3.45%	14.8%
COc1ccccc1OCC(O)CO (configuration not stated)	-8.3%	-22.9%	-14.8%	7.7%	-10.9%	10.5%
COc1cc(C(O)C2(c3ccc(O)c(OC)c3)NC(=O)NC2=O)ccc1O (configuration not stated)	-22.2%	16.3%	-9.35%	-16.9%	35.2%	-14.3%
C1=C[CH]([Sn]([CH]2C=Cc3ccccc32)([CH]2C=Cc3ccccc32)[CH]2C=Cc3ccccc32)c2ccccc21 (configuration not stated)	-14.2%	-6.75%	-1%	-6.4%	1.2%	-1.7%
COc1ccc2nc3cccc([N+](=O)[O-])c3c(NCCC(=O)O)c2c1	56.1%	-18.9%	49.9%	26.8%	-5.25%	25.8%
CC(=O)OCC1OC(n2c(-c3ccc(Cl)cc3)cc(-c3ccccc3)c(C#N)c2=S)C(OC(C)=O)C(OC(C)=O)C1OC(C)=O (configuration not stated)	20.6%	-9.25%	6.5%	2.8%	17.8%	14.2%
Clc1cc(Cl)nc(Nc2ccc3c(c2)CCC3)n1	23.9%	10.2%	-1.15%	-4.2%	3.9%	39.5%
Cn1c2ccccc2c2nc3ccccc3c(Cl)c21	-43.5%	-12.8%	-49.9%	-12.9%	-39.9%	-31.9%
CN1C2C=CC(=O)C1C1C(=O)N(c3ccccc3)C(=O)C12 (configuration not stated)	25.2%	45.1%	54%	31.4%	23.8%	27.1%
O=C(O)c1cc(Nc2nc(Cl)nc(Cl)n2)ccc1-c1c2ccc(=O)cc-2oc2cc(O)ccc12	37.2%	21.3%	22.7%	10%	-1.15%	49.5%
Cc1cc(O)c(C(C)C)cc1N=O	22.2%	-7.25%	18.5%	16.6%	-15.6%	6.35%
O=C(Nc1cc(Cl)c(Cl)cc1Cl)Nc1cc(Cl)ccc1Oc1ccc(Cl)cc1S(=O)(=O)O	98% (active)	99.3% (active)	99.2% (active)	98.5% (active)	98.8% (active)	98.7% (active)
NC(=O)c1ccccc1NC(=O)C(=O)Cc1nc2ccccc2[nH]c1=O	-2.55%	-1.55%	11.7%	12.7%	1.25%	6.15%
COc1cc2c(cc1OC)C1c3cc(OC)c(OC)cc3CC(=O)N1CC2 (configuration not stated)	17.6%	7.1%	38.5%	19.3%	24.5%	37.6%
Brc1ccc(Nc2ccc(Br)cc2Br)c(Br)c1	28.2%	23.1%	16.6%	11.6%	3.8%	10.2%
